We go through 45 molecules from the supplement of paper PMC7695840.

Assay [1] relates to Staphylococcus aureus MW2 delta-mecA (mecA-). The assay is described as follows: normalized GFP fluorescence (growth of mecA- strain) (fraction of control range); higher = more growth of mecA- strain. Conditions: compound concentration: 150 uM; cefoxitin: subinhibitory; fluorescent label: GFP. The gist of the method:
(§1)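 In 1536-well plates holding 150 μM compound (1.5% DMSO), a 1:1 mix of pre-induced S. aureus MW2 cells was added at 5 µL/well, in one replicate. One strain carried the gene and DsRed, the other lacked the gene and carried GFP, and the LB held a subinhibitory antibiotic dose chosen daily. Plates stood unshaken for 20 h at 37 °C, 90% humidity, before DsRed (540/590) and GFP (485/520) readings, which were scaled per plate to single-strain control medians, with plates high in untreated ratio and rows above DsRed/GFP 10 dropped.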

Assay [2] concerns Staphylococcus aureus MW2 (mecA+). Kind of assay: normalized DsRed fluorescence (growth of mecA+ strain) (fraction of control range); higher = more growth of mecA+ strain. Conditions: compound concentration: 150 uM; cefoxitin: subinhibitory; fluorescent label: DsRed. A digest of the protocol: as §1

Counter-ions that a name gives are not always drawn.

With `Nc1c2c(nc3ccccc13)CCCC2`, the “normalized GFP fluorescence” value in assay [1] was determined as 0.414. Further, the “normalized DsRed fluorescence” value in assay [2] is 0.996.

Turning to `CC(=O)N(CC(O)CO)c1c(I)c(C(=O)NCCO)c(I)c(C(=O)NCC(O)CO)c1I` (stereo not given), the “normalized GFP fluorescence” value in assay [1] came to 0.914. In addition, in assay [2], the “normalized DsRed fluorescence” value came out at 0.86.

`O=C1c2ccccc2C(=O)C1c1ccccc1` [Phenindione (Rectadione)]: in assay [1], the “normalized GFP fluorescence” value stood at 0.0982. The “normalized DsRed fluorescence” value in assay [2] is 0.634.

For the molecule `CNCCc1ccccn1`, in assay [1], the “normalized GFP fluorescence” value was 0.393. Also, in assay [2], the “normalized DsRed fluorescence” value stood at 0.969.

As for `CCn1cc(C(=O)O)c(=O)c2cc(F)c(N3CCNCC3)nc21` [Enoxacin (Penetrex)], in assay [1], the “normalized GFP fluorescence” value amounted to 0.206. Further, in assay [2], the “normalized DsRed fluorescence” value turned out to be 0.928.

As to `COC(=O)[C@@H]1[C@H]2C[C@H]3c4[nH]c5ccccc5c4CCN3C[C@@H]2CC[C@@H]1O`, in assay [1], the “normalized GFP fluorescence” value was 0.259. Further, the “normalized DsRed fluorescence” value in assay [2] stood at 0.809.

As to `CCN1CCCC1CNC(=O)c1cc(S(N)(=O)=O)ccc1OC` (stereo not given), the “normalized GFP fluorescence” value in assay [1] was 0.362. In addition, the “normalized DsRed fluorescence” value in assay [2] is 0.764.

In the case of `C#C[C@]1(O)CC[C@H]2[C@@H]3CCC4=Cc5oncc5C[C@]4(C)[C@H]3CC[C@@]21C`, in assay [1], the “normalized GFP fluorescence” value came to 0.414. The “normalized DsRed fluorescence” value in assay [2] is 0.779.

Take `CCCCC(=O)O[C@H]1CC[C@H]2[C@@H]3CCc4cc(O)ccc4[C@H]3CC[C@]12C`: the “normalized GFP fluorescence” value in assay [1] is 0.109. The “normalized DsRed fluorescence” value in assay [2] is 0.605.

For `C[N+]1(C)[C@@H]2C[C@@H](OC(=O)C(O)(c3cccs3)c3cccs3)C[C@H]1[C@@H]1O[C@@H]12` [Tiotropium Bromide hydrate], the “normalized GFP fluorescence” value in assay [1] turned out to be 0.394. For the same molecule, the “normalized DsRed fluorescence” value in assay [2] stood at 0.674.

Turning to `CC(C)NCC(O)COc1ccc(COCCOC(C)C)cc1` (stereo not given), in assay [1], the “normalized GFP fluorescence” value amounted to 0.499. The “normalized DsRed fluorescence” value in assay [2] came out at 0.658.

With `N=C(N)N`, the “normalized GFP fluorescence” value in assay [1] is 0.207. In addition, in assay [2], the “normalized DsRed fluorescence” value is 0.654.

On to `CC(=O)CC(c1ccc([N+](=O)[O-])cc1)c1c(O)c2ccccc2oc1=O` (stereo not given), for which, in assay [1], the “normalized GFP fluorescence” value turned out to be 0.279. Moreover, the “normalized DsRed fluorescence” value in assay [2] was determined as 0.29.

With `CCN(CC)CCNC(=O)c1c(C)[nH]c(/C=C2\C(=O)Nc3ccc(F)cc32)c1C` [Sunitinib Malate (Sutent)], the “normalized GFP fluorescence” value in assay [1] came to 0.0077. Further, the “normalized DsRed fluorescence” value in assay [2] was 1.42.

For the molecule `CC(C)c1nc(N(C)S(C)(=O)=O)nc(-c2ccc(F)cc2)c1/C=C/[C@@H](O)C[C@@H](O)CC(=O)O`, the “normalized GFP fluorescence” value in assay [1] came to 0.207. Also, the “normalized DsRed fluorescence” value in assay [2] came out at 0.514.

`CC(C)NCC(O)c1ccc(NS(C)(=O)=O)cc1` (stereo not given): the “normalized GFP fluorescence” value in assay [1] was determined as 0.417. Also, the “normalized DsRed fluorescence” value in assay [2] was found to be 0.703.

Turning to `CNC[C@H](O)c1ccc(O)c(O)c1`, the “normalized GFP fluorescence” value in assay [1] came to 0.95. Also, the “normalized DsRed fluorescence” value in assay [2] came to 0.812.

Consider `O=C(O)c1cccc(-c2noc(-c3ccccc3F)n2)c1` [PTC124 (Ataluren)], for which the “normalized GFP fluorescence” value in assay [1] is 0.0948. The “normalized DsRed fluorescence” value in assay [2] worked out at 0.473.

In the case of `COc1ccc2c(c1OC)C(=O)O[C@@H]2[C@H]1c2c(cc3c(c2OC)OCO3)CCN1C`, in assay [1], the “normalized GFP fluorescence” value came to 0.473. Moreover, in assay [2], the “normalized DsRed fluorescence” value was determined as 0.698.

On to `C[C@]12CCC(=O)C=C1[C@@H]1C[C@@H]1[C@H]1[C@@H]3[C@@H]4C[C@@H]4[C@@]4(CCC(=O)O4)[C@@]3(C)CC[C@@H]12`, for which the “normalized GFP fluorescence” value in assay [1] was 0.162. For the same molecule, in assay [2], the “normalized DsRed fluorescence” value amounted to 0.65.

With `Nc1nc(CC(=O)Nc2ccc(CCNC[C@H](O)c3ccccc3)cc2)cs1` [Mirabegron (YM178)], in assay [1], the “normalized GFP fluorescence” value is 0.336. The “normalized DsRed fluorescence” value in assay [2] is 1.03.

In the case of `Oc1ncnc2[nH]ncc12`, the “normalized GFP fluorescence” value in assay [1] worked out at 0.524. For the same molecule, in assay [2], the “normalized DsRed fluorescence” value stood at 0.531.

On to `CS(=O)(=O)c1ccc([C@@H](O)[C@@H](CO)NC(=O)C(Cl)Cl)cc1`, for which the “normalized GFP fluorescence” value in assay [1] came to 0.776. The “normalized DsRed fluorescence” value in assay [2] amounted to 0.661.

As to `CC(C(=O)O)c1ccc(N2Cc3ccccc3C2=O)cc1` (stereo not given), the “normalized GFP fluorescence” value in assay [1] came to 0.227. Moreover, the “normalized DsRed fluorescence” value in assay [2] was 0.501.

Turning to `CCCCCCc1ccc(O)cc1O`, in assay [1], the “normalized GFP fluorescence” value stood at 0.0569. Also, the “normalized DsRed fluorescence” value in assay [2] worked out at 1.59.

`O=C(O)c1ccccc1C(=O)Nc1ccc(S(=O)(=O)Nc2nccs2)cc1`: the “normalized GFP fluorescence” value in assay [1] came out at 0.538. In addition, the “normalized DsRed fluorescence” value in assay [2] came to 0.763.

`CNCCC(Oc1ccc(C(F)(F)F)cc1)c1ccccc1` (stereo not given): the “normalized GFP fluorescence” value in assay [1] is -0.00367. Moreover, in assay [2], the “normalized DsRed fluorescence” value came out at 1.27.

Regarding `C#Cc1cccc(Nc2ncnc3cc4c(cc23)OCCOCCOCCO4)c1` [Icotinib], the “normalized GFP fluorescence” value in assay [1] was 0.488. Also, the “normalized DsRed fluorescence” value in assay [2] came out at 0.429.

`C=CC[C@@H]1/C=C(\C)C[C@H](C)C[C@H](OC)[C@H]2O[C@@](O)(C(=O)C(=O)N3CCCC[C@H]3C(=O)O[C@H](/C(C)=C/[C@@H]3CC[C@@H](O)[C@H](OC)C3)[C@H](C)[C@@H](O)CC1=O)[C@H](C)C[C@@H]2OC` [FK-506 (Tacrolimus)]: the “normalized GFP fluorescence” value in assay [1] is 0.0621. Moreover, the “normalized DsRed fluorescence” value in assay [2] was determined as 1.04.

As to `O=C(O)COCCN1CCN([C@H](c2ccccc2)c2ccc(Cl)cc2)CC1`, the “normalized GFP fluorescence” value in assay [1] turned out to be 0.222. Further, the “normalized DsRed fluorescence” value in assay [2] stood at 0.775.

For `O=C(Nc1c(Cl)cncc1Cl)c1ccc(OC(F)F)c(OCC2CC2)c1` [Roflumilast (Daxas)], the “normalized GFP fluorescence” value in assay [1] is 0.368. For the same molecule, in assay [2], the “normalized DsRed fluorescence” value is 0.773.

Turning to `OC[C@H]1O[C@@H](O[C@@H]2[C@@H](CO)O[C@](O)(CO)[C@H]2O)[C@H](O)[C@@H](O)[C@H]1O`, the “normalized GFP fluorescence” value in assay [1] is 0.29. Further, the “normalized DsRed fluorescence” value in assay [2] is 0.712.

As for `COc1cc2c(cc1OC)CC(=O)N(CCCN(C)C[C@H]1Cc3cc(OC)c(OC)cc31)CC2` [Ivabradine HCl (Procoralan)], the “normalized GFP fluorescence” value in assay [1] was found to be 0.478. In assay [2], the “normalized DsRed fluorescence” value amounted to 0.555.

Regarding `Nc1ncnc2c1ncn2[C@@H]1O[C@H](CO)[C@@H](O)[C@@H]1O`, the “normalized GFP fluorescence” value in assay [1] stood at 0.428. Moreover, the “normalized DsRed fluorescence” value in assay [2] was found to be 0.346.

In the case of `CC(C)(C)NCC(O)COc1cccc2c1CCC(=O)N2` (stereo not given), the “normalized GFP fluorescence” value in assay [1] is 0.243. Further, the “normalized DsRed fluorescence” value in assay [2] came to 1.11.

As to `Cc1[nH+]cc(COP(=O)([O-])[O-])c(CN(CCN(CC(=O)[O-])Cc2c(COP(=O)([O-])O)c[nH+]c(C)c2O)CC(=O)[O-])c1O.[Mn].[Na+].[Na+].[Na+]`, the “normalized GFP fluorescence” value in assay [1] stood at 0.415. The “normalized DsRed fluorescence” value in assay [2] came to 0.481.

For the molecule `CN(Cc1cc(Br)cc(Br)c1N)C1CCCCC1`, the “normalized GFP fluorescence” value in assay [1] was 0.459. For the same molecule, the “normalized DsRed fluorescence” value in assay [2] stood at 0.919.

As to `COc1nc(N)nc2c1ncn2[C@@H]1O[C@H](CO)[C@@H](O)[C@@H]1O` [Nelarabine (Arranon)], in assay [1], the “normalized GFP fluorescence” value was found to be 0.298. Moreover, the “normalized DsRed fluorescence” value in assay [2] is 0.855.

`Nc1ccn([C@@H]2CS[C@H](CO)O2)c(=O)n1`: the “normalized GFP fluorescence” value in assay [1] was determined as 0.367. Besides, in assay [2], the “normalized DsRed fluorescence” value was 0.767.

For the molecule `CC(C(=O)O)c1cccc(Oc2ccccc2)c1` (stereo not given), the “normalized GFP fluorescence” value in assay [1] amounted to 0.136. The “normalized DsRed fluorescence” value in assay [2] was 0.467.

As for `CCCc1nc2c(C)cc(-c3nc4ccccc4n3C)cc2n1Cc1ccc(-c2ccccc2C(=O)O)cc1`, in assay [1], the “normalized GFP fluorescence” value is 0.106. In addition, the “normalized DsRed fluorescence” value in assay [2] stood at 0.194.

On to `CCOC(=O)N1CCC(=C2c3ccc(Cl)cc3CCc3cccnc32)CC1`, for which the “normalized GFP fluorescence” value in assay [1] is -0.02. Moreover, the “normalized DsRed fluorescence” value in assay [2] was 0.807.

Take `COc1ccc(C[C@@H]2c3cc(OC)c(OC)cc3CC[N@+]2(C)CCC(=O)OCCCCCOC(=O)CC[N@@+]2(C)CCc3cc(OC)c(OC)cc3[C@H]2Cc2ccc(OC)c(OC)c2)cc1OC` [Cisatracurium besylate (Nimbex)]: the “normalized GFP fluorescence” value in assay [1] came out at 0.62. Also, the “normalized DsRed fluorescence” value in assay [2] is 0.713.

`CCc1cc(C(N)=S)ccn1`: the “normalized GFP fluorescence” value in assay [1] is 0.386. Further, the “normalized DsRed fluorescence” value in assay [2] came out at 0.65.

Take `COc1cc2/c(=N/c3ccc(Br)cc3F)nc[nH]c2cc1OCC1CCN(C)CC1` [Vandetanib (Zactima)]: the “normalized GFP fluorescence” value in assay [1] is 0.22. Further, the “normalized DsRed fluorescence” value in assay [2] was 1.19.
